# An excerpt weighted towards active compounds, which were near 21% of everything screened.
# Pf growth 96h: Primary qHTS for delayed death inhibitors of the malarial parasite plastid, 96 hour incubation | P. falciparum luciferase reporter growth, 96 h | Potency, µM (highest dose often 28.7 µM), without a hit: at the highest dose activity change, negative = inhibition, most hits filed as inhibitors | hit rate 6.9% among 320,000; further: potency means the concentration at half of the fitted maximal effect; on the % scale 0 is the no-effect control and ±100 the full control effect
#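 P. falciparum expressing integrated firefly luciferase grown in erythrocytes (2% hematocrit, 0.05% parasitemia final) with compounds for 96 hours at 37 C, 5% CO2. Growth inhibition read as loss of luminescence after adding luciferase detection reagent.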
# CHX counter: Cycloheximide Counterscreen for Small Molecule Inhibitors of Shiga Toxin; cell reporter, cycloheximide protein synthesis inhibition counterscreen; max response, %; hit rate 12% among 300,000; in the data active means max response mostly above about 13%, no sharp cut-off; inactive means mostly below about 14%; further: read at 38.3 µM for the half of the compounds with a filed dose; 0% is about no effect
# Pf growth 48h: Primary qHTS for delayed death inhibitors of the malarial parasite plastid, 48 hour incubation; P. falciparum luciferase growth in erythrocytes, 48 h; Potency, µM (top dose mostly 28.7 µM), for the others: at the highest dose activity change, negative = inhibition, usual class: inhibitors; hit rate 5.9% among 310,000; AID 504832, 2011; further: potency means the concentration at half of the fitted maximal effect; on the % scale 0 is the no-effect control and ±100 the full control effect
#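 First compound was added to culture medium, then infected red cells at 0.1% parasitemia and 2% hematocrit (final). After incubation at 37 C under 5% CO2, luciferase detection reagent was dispensed and light output recorded.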
# Shiga inhibitor: A qHTS for Small Molecule Inhibitors of Shiga Toxin | Vero cells, Shiga toxin protein synthesis inhibition reporter | inhibition, % at 38.7 µM | hit rate 9.2% among 290,000 | AID 2315, 2010; in the data active means inhibition mostly above about 28%, no sharp cut-off; inactive means mostly below about 43%; further: 0% is about no effect
# Starred values were filed as active, the others as inactive; ? = inconclusive; . = no result given; [ ] = dose if it differs, or a comment. Unless noted, the call rests on the fitted dose curve; in most records, active means well fitted inhibition curve with a large enough effect; inconclusive means small, poorly fitted or top-dose-only effect, or another doubt; inactive means no such curve, though single readings can be large or run the other way.
SMILES,Pf growth 96h,CHX counter,Pf growth 48h,Shiga inhibitor
COc1ccc(CNC(=O)c2nc(S(=O)(=O)Cc3ccccc3)ncc2Cl)cc1,44%,29*,25%,15
CN1CCN(C2CC(=O)N(c3ccc4c(c3)OCCO4)C2=O)CC1 (configuration not stated),17%,34*,.,54
COc1cc(NC(=O)c2csc3c2CCCC3)ncn1,?,40*,.,53*
O=C(CCN=C1NS(=O)(=O)c2ccccc21)Nc1ccc(Cl)cc1F,-21%,.,?,.
CCN(CC)c1ccc(/C=N/N2CCN(Cc3ccccc3)CC2)c(O)c1,?,-3,?,-11
O=C(O)c1cccc(NC(=S)NC(=O)c2ccncc2)c1,9.3µM*,10,32%,8
O=c1c2ccccc2nc(COc2ccccc2)n1/N=C/c1ccco1,-6%,35*,118%,69*
NS(=O)(=O)c1ccc(Nc2nc(-c3ccc(O)cc3)cs2)cc1,20%,2,-2%,17
CCC(NC(=S)NC1CCCCC1)c1ccc(C(C)C)cc1 (configuration not stated),3.3µM*,-3,8.3µM*,4
O=C(/C=C/Nc1ccc([N+](=O)[O-])cc1)c1ccc(Br)cc1,?,3,44%,-43
Cc1nonc1OCCNc1ccc([N+](=O)[O-])cc1[N+](=O)[O-],49%,-2,4%,-5
Cc1cc(C)n2nc(C(=O)Nc3nnc(C4CC4)s3)nc2n1,17%,-2,27%,-18
C/C(N)=C(/C#N)C(=O)CSc1nc2ccccc2n1CC(C)C,-29%,10,-3%,-9
O=C(NNC(=O)c1ccccc1Cl)c1ccc(-n2cncn2)c([N+](=O)[O-])c1,-17%,.,-27%,.
Cc1ccc(CSc2nc3c(c(=O)[nH]c(=O)n3C)n2CCC(C)C)cc1,2.9µM*,-5,.,10
COc1ccc(C(=O)/C=C/c2cn(CC(O)CN(CC(C)C)CC(C)C)c3ccccc23)cc1OC (configuration not stated),.,21,.,19
O=C(c1cccnc1)c1ncc(C(F)(F)F)cc1Cl,16%,-2,7%,-7
Nc1ncc(Br)cc1N=Cc1ccccc1,34%,75*,4%,27*
COc1ccccc1CNC(=O)C1CCCN(S(=O)(=O)c2ccc3c(c2)C(C)(C)C(=O)N3C)C1 (configuration not stated),32%,-3,?,-10
Cc1cccc(-n2ncc3c(NC(C)C)ncnc32)c1,224%,53*,162%,79*
CC(=O)Oc1cccc(/C=C2\Sc3ccccc3C2=O)c1,1%,28*,-23%,51*
CO[C@@H]1C[C@H](O[C@H]2[C@@H](C)[C@H](O[C@@H]3O[C@@H](C)C[C@@H](N(C)C)[C@@H]3OC(C)=O)[C@H](C)C[C@]3(CO3)C(=O)[C@H](C)[C@H](OC(C)=O)[C@H](C)[C@H](C)OC(=O)[C@@H]2C)O[C@H](C)[C@@H]1OC(C)=O,?,.,-9%[12.8 µM],.
O=C(NCCCN1CCOCC1)c1ccccc1N1C(=O)[C@@H]2Cc3c([nH]c4ccccc34)C(c3ccc(F)cc3)N2C1=O (some centres not stated),?,-2,13µM*,-2
O=C(N/N=C/c1ccc([N+](=O)[O-])o1)C(=O)Nc1ccc(C(=O)O)cc1,2.3µM*,1,2.3µM*,2
COc1cc(C2C3=C(CC(C)(C)CC3=O)Nc3ccccc3N2C(C)=O)cc(OC)c1OC (configuration not stated),0%,1,26%,7
SMILES,Pf growth 96h,CHX counter,Pf growth 48h,Shiga inhibitor
CCc1ccc(-c2cnc3ccccc3n2)cc1NC(=O)CNC(=O)c1ccccc1,456%,37*,169%,105*
CN(C)c1ccc(S(=O)(=O)N2CCCCC2)cc1NC(=O)C1=NN(c2ccccc2)C(=O)CC1,5.9µM*,-1,-19%,-12
CCOc1ccc(C2=C(C(C)=O)Sc3nnc(C)n3N2C(C)=O)cc1,.,20*,.,45
CCCc1cc(=O)oc2cc(C)cc(OCC(=O)NCCCN3CCOCC3)c12,?,10,-27%,21
COc1cc(/C=C/C(=O)O)cc(S(=O)(=O)N2CCCc3ccccc32)c1OC,?,12*,-2%,13
Cn1c(=O)[nH]c(=O)c2c1nc(N1CCc3ccccc3C1)n2CCSc1nc2ccccc2s1,57%,-1,5.2µM*,1
Cc1c(C(=O)N2CCc3ccccc32)oc2ccccc12,8%,55*,190%,69*
COC(=O)c1cccnc1-n1c(=O)c2cccnc2n(Cc2cccc(OC)c2)c1=O,?,-4,.,-1
O=C(N/N=C/c1ccc2cccc(OCc3ccccc3)c2n1)c1ccc(Cl)cc1,2%,31*,-19%,61*
Cc1cc(C(=O)N/N=C2\CCCC(=O)C2)c(C)o1,28%,.,5%,.
Cc1ccc(NC(=O)c2nnn(-c3ccc4c(c3)OCCO4)c2N)cc1,-28%,37*,147%,112*
CC1CCCCN1CCCNC(=O)c1nn(C)c2c1CS(=O)(=O)c1ccccc1-2 (configuration not stated),12µM*,-4,13%,14
Cc1oc(-c2cccc(C(F)(F)F)c2)nc1CN1CCC[C@H]1CO,-2%,4,-3%,6
CC1CCCN(S(=O)(=O)c2ccc(S(=O)(=O)NC(C)c3cccs3)cc2)C1 (configuration not stated),-8%,0,.,20
COc1ccc(/C(N)=N/OC(=O)c2cccs2)cc1OC,0%,2,14%,8
CCOC(=O)C1CCN(C(=O)c2ccc(OC)cc2OC)CC1,13µM*,1,4%,-9
O=C(O)CC1=C(O)C(=O)N(c2ccccc2)C1c1ccccc1 (configuration not stated),.,8,24%,9
C/C(=N\N1CCN(c2ccccc2)CC1)c1cccs1,34%,8,7%,39
O=S(=O)(c1ccc(Cl)cc1)N1CCN(C(=S)Nc2ccc(F)c(Cl)c2)CC1,0%,-2,0.66µM*,-10
C/C(=N\NC(=O)C(O)(c1ccccc1)c1ccccc1)c1ccc(C)o1,-21%,-4,-20%,-7
CN(c1nc2ccccc2nc1Cl)S(=O)(=O)c1ccccc1,40%,27*,35%,45*
Cc1cc(=O)n2nc(-c3ccc(C(F)(F)F)cc3)sc2n1,.,33*,63%,10
CCOC(=O)c1c(/N=C/C2=C(O)CC(C)(C)CC2=O)sc2c1CCCC2,6%,11,54%,23
O=C(Nc1nc2ccc(S(=O)(=O)N3CCCC3)cc2s1)C1CCCCC1,1%,-4,?,1
O=C(NCCN1CCOCC1)c1csc2c1CCCCC2,9%,10,3%,18
